KOR antag MB = blocks the human kappa opioid receptor, Maybridge compounds | inhibition, % at 9 µM | OPRK1 cells, antagonist mode, fluorescence readout | P41145 | actives 0.4% (n = 16,000); in the data active = inhibition above about 50%
Target sequence (P41145 whole entry, looked up): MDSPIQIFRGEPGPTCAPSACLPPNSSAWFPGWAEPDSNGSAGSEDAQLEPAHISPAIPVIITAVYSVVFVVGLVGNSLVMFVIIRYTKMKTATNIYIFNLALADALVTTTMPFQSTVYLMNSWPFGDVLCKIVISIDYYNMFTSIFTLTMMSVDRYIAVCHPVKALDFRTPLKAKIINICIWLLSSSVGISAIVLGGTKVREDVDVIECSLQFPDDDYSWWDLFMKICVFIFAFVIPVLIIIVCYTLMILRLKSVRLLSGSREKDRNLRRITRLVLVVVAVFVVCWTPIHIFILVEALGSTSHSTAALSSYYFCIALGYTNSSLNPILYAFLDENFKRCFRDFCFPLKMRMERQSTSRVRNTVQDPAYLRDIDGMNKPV
rat GALR2 agon = agonists of rat galanin receptor 2 (GALR2); O08726; cell-based GALR2 agonist screen; activation, % at 10 µM; actives 0.5% (n = 16,000); AID 833; in the data active = activation above about 15%
TLR4-MyD88 inh = inhibitors of human TLR4-MyD88 binding; O00206; Cell-based TLR4-MyD88 binding inhibition assay; inhibition, % at 10 µM; actives 0.06% (n = 16,000); AID 811; in the data active = inhibition above about 45%
S1P1 ag = activates the human S1P1 receptor | S1P1 agonist cell-based reporter assay | activation, % at 4.5 µM | actives 1.5% (n = 16,000); in the data active = activation above about 80%
A number is an active result; - = inactive; . = no result shown. Shown are actives, neighbours in structure and some others; about 2.1% of the full set was active somewhere.

SMILES	KOR antag MB	rat GALR2 agon	TLR4-MyD88 inh	S1P1 ag
Cn1c(=O)c2c(nc(N=Nc3c(O)[nH]c4cc(Br)ccc34)n2C)n(C)c1=O	-	-	-	-
O=C(NCc1c(Cl)cccc1Oc1ccccc1)c1cccs1	-	-	-	-
Cn1c(-c2ccccn2)n[nH]c1=S	-	-	-	88
CC(C)(O)C#Cc1ccc(/C=N/OC(=O)c2ccc(Cl)cc2)cc1	-	-	-	-
CC(=O)Nc1ccc(F)cc1NC=C(C#N)C#N	-	-	-	-
Cc1noc(C)c1NC(=O)NC(=O)c1c(F)cccc1Cl	-	-	-	-
CCCS(=O)(=O)/C(C#N)=N/Nc1cc(C(F)(F)F)cc(C(F)(F)F)c1	-	-	-	117
O=C1Nc2ccccc2/C1=C/c1ccc2c(c1)CCO2	-	-	-	-
Cc1cc(C(=O)O/N=C(\N)c2ccc(C(C)(C)C)cc2)no1	-	-	-	90
CCC(=O)c1sc(-c2ccc(Cl)cc2)cc1NC(=O)Nc1c(C)noc1C	-	-	-	-
N/C(=N\OC(=O)c1cccc(C(F)(F)F)c1)c1ccc(OCC(F)(F)F)nc1	-	-	-	84
COc1ccc(OS(=O)(=O)c2sc(Br)cc2Br)cc1	52	-	-	-
COc1ccc(/C=C(\C#N)C(=O)c2cc(C(C)(C)C)on2)cc1	-	21	-	-
c1ccc(N2CC3CCc4ccccc4C3=N2)cc1 (centres undefined)	-	23	.	-
CSc1ccc(C(F)(F)F)cc1NC=C(C#N)C#N	-	-	-	89
O=c1c2ccccc2nc(-c2ccco2)n1Cc1ccccc1	-	-	-	92
CN(C)C(=O)/C=C/c1ccccc1	-	-	-	-
CC(=O)Nc1cc([N+](=O)[O-])ccc1-n1cc(C)c(C(F)(F)F)n1	-	-	50	-
COc1cc(NC(=O)C(C)(C)C)ccc1Br	-	-	-	-
O=C(c1ccc2c(c1)CCC2)C1CCC1	-	46	.	-
Cc1csc(-c2nc(-c3ccc(C(F)(F)F)cc3)no2)c1	-	-	-	86
CC(=O)Nc1cc(N=Cc2cc(Cl)cc(Cl)c2O)ccc1C	-	-	.	-
N/C(=N\OC(=O)c1cccc(C(F)(F)F)c1)c1cnccn1	-	-	-	-
O=C(CSCC(=O)Nc1ccccc1)NNC(=O)c1ccccc1	-	-	-	-
Oc1[nH]c2ccccc2c1N=Nc1nc(-c2ccc(Br)cc2)cs1	-	-	-	82
SMILES	KOR antag MB	rat GALR2 agon	TLR4-MyD88 inh	S1P1 ag
O=C(NNC(=S)Nc1cccc(C(F)(F)F)c1)c1cccnc1	-	-	-	-
O=C1c2ccccc2S(=O)(=O)N1CCS(=O)(=O)c1ccc(Cl)cc1Cl	-	-	.	91
CC(ONC(=O)c1cc(C(F)(F)F)cc(C(F)(F)F)c1)C(=O)Nc1ccc(Cl)cc1 (centres undefined)	-	-	-	110
Fc1ccc2c(c1)/C(=N\Nc1cc(C(F)(F)F)ccc1Cl)CCO2	-	-	-	-
O=C1c2ccccc2S(=O)(=O)N1CC1CC1	-	-	-	-
CC(=O)C1C(=O)C=C(/C=C/c2ccccc2)CC1c1ccccc1 (centres undefined)	-	-	-	99
Cc1ccc(-c2cc(Cc3ccncc3)c(=O)[nH]n2)cc1	-	-	-	-
N/C(=N\O)c1nccnc1Oc1cccc(C(F)(F)F)c1	-	-	-	-
N/C(=N\OC(=O)c1cccc(Cl)c1)c1cccc(C(F)(F)F)c1	-	-	-	99
Cc1cc(C)c(C#N)c(SCC(=O)Nc2c(C#N)cnn2-c2ccccc2)n1	-	-	-	-
Cc1cc(/C(N)=N/OC(=O)c2ccno2)no1	-	-	-	-
Cc1nc(-c2noc(-c3ccc(C(F)(F)F)cc3)n2)cs1	-	-	-	-
N#C/C(=N\O)S(=O)(=O)c1ccccc1	-	-	-	-
Cc1nc2ccccn2c1C(=O)NNS(=O)(=O)c1sc2ccc(Cl)cc2c1C	-	-	-	100
O=C(NNC(=S)Nc1cccc(C(F)(F)F)c1)c1sc2ccccc2c1Cl	-	-	-	96
CC(C)(Nc1ccc([N+](=O)[O-])cn1)OC(=O)c1cc2ccccc2oc1=O	-	-	-	-
N#C/C(=N\Nc1ccccc1Cl)S(=O)(=O)c1ccc(Cl)cc1	-	-	-	112
Cc1ccc(C)c(N=Cc2cc(Cl)cc(Cl)c2O)c1	-	16	-	-
COc1cc2c(cc1OC)CC(=O)OC2	-	-	-	81
CCCc1c(OCCCOc2ccc3c(=O)c(-c4ccccc4)coc3c2)ccc(C(C)=O)c1O	-	-	-	95
O=C(O)C12CC3CC(CC(Cl)(C3)C1)C2	-	-	-	-
Cc1noc(NC(=O)NC(=O)c2cc(F)c(N(C)C)c(F)c2)c1C	-	36	-	-
O=c1ccc(-c2ccncc2)n[nH]1	-	23	-	-
O=[N+]([O-])c1ccc(N/N=C2\CCOc3ccc(F)cc32)cc1	50	-	-	-

Screens: PubChem, The Scripps Research Institute Molecular Screening Center
